IL-1B inflam inh = inhibitors of inflammasome signaling (IL-1 beta secretion) | THP-1 LPS/ATP IL-1B secretion, AlphaLISA, 16 h; hits give low values | activity change, % at 57.5 µM | 360,000 compounds, 4.7% hits | AID 743279; in the data active means activity change below about -50%; inconclusive means mostly about -30% to -49%
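Secreted IL-1B measured by AlphaLISA bead assay after 16 h compound exposure of THP-1 cells; compounds (final up to 57.5 uM) added 1 h before LPS (250 ng/mL) and ATP (1.25 mM) stimulation; lower signal means less secretion.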
DT40 TDP1 no CPT = qHTS for Inhibitors of human tyrosyl-DNA phosphodiesterase 1 (TDP1): qHTS in cells in absence of CPT. DT40 Tdp1-/- hTDP1 cells, no CPT, ATP luminescence, 48 h. Potency, µM (titrated, usually from 46.2 µM), for inactives: at the highest dose activity change, negative = growth inhibition, most hits filed as inhibitors. 420,000 compounds, 15% hits; further: potency means the concentration at half of the fitted maximal effect; nearly all actives have a fitted effect of over 55% in size
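Seeded 400 DT40-hTDP1 cells/well (vehicle DMSO, no 20 nM CPT); pinned compounds; ≥48 hr at 37 °C; CellTiter-Glo luminescence as viability measure.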
Gal4-VP16 FLuc = inhibits Gal4-VP16 luciferase reporter, ROR gamma counter-screen. Potency, µM (titrated, usually from 53.6 µM), inactives show at the top dose activity, negative = inhibition, hits mostly inhibitors. 310,000 compounds, 3.5% hits. AID 2546. Drosophila S2 Gal4-VP16 UAS-luciferase, luminescence, 20 h;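 further: Gal4-VP16 expression switched on by copper sulfate through the metallothionein promoter; potency means the concentration at half of the fitted maximal effect; nearly all actives have a fitted effect of over 50% in size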
RORgamma inh = ROR gamma (mouse) transcription inhibition | Drosophila S2 Gal4-RORgamma UAS-luciferase reporter, 20 h | 310,000 compounds, 5.4% hits | P51450 | Potency, µM (titrated, usually from 53.6 µM), for inactives: at the highest dose activity change, negative = inhibition, hits mostly inhibitors; further: potency means the concentration at half of the fitted maximal effect; nearly all actives have a fitted effect of over 60% in size
Target sequence (P51450 whole entry, looked up, the tested form may be a part): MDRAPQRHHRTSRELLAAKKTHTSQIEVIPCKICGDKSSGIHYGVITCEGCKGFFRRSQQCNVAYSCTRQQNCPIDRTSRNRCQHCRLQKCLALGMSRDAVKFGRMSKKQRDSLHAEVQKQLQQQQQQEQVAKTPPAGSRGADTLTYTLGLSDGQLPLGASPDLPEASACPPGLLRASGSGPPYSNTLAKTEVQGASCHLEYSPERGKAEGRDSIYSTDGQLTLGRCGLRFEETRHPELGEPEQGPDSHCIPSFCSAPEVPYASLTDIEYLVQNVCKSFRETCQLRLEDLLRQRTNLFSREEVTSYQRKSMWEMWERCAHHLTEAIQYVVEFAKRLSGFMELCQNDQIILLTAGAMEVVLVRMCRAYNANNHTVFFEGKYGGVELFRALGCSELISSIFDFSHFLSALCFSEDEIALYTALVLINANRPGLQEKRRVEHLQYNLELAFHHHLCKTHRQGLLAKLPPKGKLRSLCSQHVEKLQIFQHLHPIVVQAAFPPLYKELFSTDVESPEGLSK
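Compounds are pin-transferred onto Drosophila Schneider cells expressing a copper-inducible Gal4–ROR gamma transactivation domain fusion. After 1 hr, copper sulfate is added to 700 uM final; luciferase is read 20 hr later.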
LDHA inh = inhibitors of human lactate dehydrogenase A | AID 1347041 | activity change, % (values are at about 110 or 230 µM) | P00338 | purified LDHA, NADH/diaphorase-resazurin fluorescence; hits give low values | 480,000 compounds, 0.15% hits; in the data active means activity change below about -30%; inconclusive means mostly about -25% to -30%;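 further: plate controls were DMSO wells for no effect and wells without enzyme for full effect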
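Human LDH5 (2 nM) was incubated with 0.06 mM NADH and 0.2 mM pyruvate for 5 min at room temperature in Tris pH 7.4. Remaining NADH was coupled through diaphorase/resazurin, and resorufin fluorescence was read at 0 and 20 min.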
TDP1 cell CPT = growth inhibition of DT40 Tdp1-/-;hTDP1 cells with camptothecin (screen for TDP1 inhibitors) | chicken DT40 Tdp1-/-;hTDP1 cells + 20 nM CPT, ATP luminescence, 48 h | Potency, µM (highest dose often 46.2 µM), without a hit: top-dose activity change, negative = growth inhibition, actives largely listed as inhibitors | 420,000 compounds, 12% hits | AID 686979; further: potency means the concentration at half of the fitted maximal effect; nearly all actives have a fitted effect of over 55% in size
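Chicken DT40 Tdp1-/- cells complemented with human TDP1, 400 cells/well, exposed to compounds plus 20 nM camptothecin for at least 48 h at 37 C; viability read as ATP content by CellTiter-Glo luminescence.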
An asterisk follows results filed as active; ? = inconclusive; . = no result shown; [ ] = dose if it differs, or a comment. This is a sample that favours compounds with a hit; in the whole collection about 18% have one here. Unless noted, the call rests on the fitted dose curve; in most records, active means well fitted curve in the direction sought with a large enough effect; inconclusive means small, poorly fitted or top-dose-only effect, or another doubt; inactive means no such curve, though single readings can be large; an effect the other way counts as inactive or inconclusive. Unless noted, on the % scale 0 is the no-effect control and ±100 the full control effect.

SMILES	IL-1B inflam inh	DT40 TDP1 no CPT	Gal4-VP16 FLuc	RORgamma inh	LDHA inh	TDP1 cell CPT
COc1ccc(CNC(=O)CSc2nc(-c3ccc4c(c3)OCO4)ccc2C#N)cc1OC	.	.	.	.	-5	.
COc1ccc(CN2C(=NC(=O)c3ccccc3)SC3CS(=O)(=O)CC32)cc1OC (stereo unspecified)	-57*	4%	-2%	4%	-7	0%
Cc1ccc(C(=O)Nc2ccc3oc(-c4ccncc4)nc3c2)c(Cl)c1	.	?	.	.	3	-30%
Cc1ncc(CO)c2c1Oc1nc(-c3ccc(Cl)cc3)nc(SCC(=O)N3CCCCC3)c1C2	.	16µM*	.	.	-2	?
Cc1ccccc1Nc1nc(-c2ccc([N+](=O)[O-])cc2)cs1	.	.	.	.	11	.
CCn1c(=O)cc(SCC(=O)Nc2cc(Cl)ccc2OC)c2ccccc21	.	16µM*	.	.	-2	?
Clc1ncnc2scc(-c3ccccc3)c12	-70*	?	-6%	?	0	?
CC(C)C[C@H](NC(=O)c1[nH]cnc1C(=O)N[C@@H](Cc1ccccc1)C(=O)OCc1ccccc1)C(=O)OC(C)(C)C	3	21µM*	16µM*	5.6µM*	1	21µM*
CCCCC(=O)NC(=S)Nc1ccccc1N1CCCCC1	11	?	8.9µM*	4.5µM*	5	-13%
COC(=O)c1cccc(S(=O)(=O)NCc2ccc(N3CCCC3)nc2)c1	.	.	.	.	-3	.
CC(C)Cc1ccc(-c2cc3nc(NCC4CC4)ccn3n2)cc1	0	?	.	.	-1	21µM*
CC(C)c1ccc(/C=C/C(=O)Nc2ccc(CN3CCOCC3)cc2)cc1	-94*	13µM*	?	?	0	8.2µM*
COCCn1c(SCC(=O)Nc2ccc3[nH]c(=O)[nH]c3c2)nc2ccccc21	14	?	.	.	8	5%
CCOc1ccc(-c2cc3nc(C4CCN(C(=O)OC(C)(C)C)CC4)c(C(=O)Nc4ccc(C)cc4Cl)cn3n2)cc1	.	?	.	.	4	?
COc1cc(C2CC(=O)N3CN(Cc4ccccc4)CSC3=C2C#N)cc(OC)c1OC (stereo unspecified)	.	.	.	.	41	.
Cc1ccc(C(=O)N/N=C(/CC(=O)c2cccs2)C(F)(F)F)cc1	16	9.2µM*	7.1µM*	11µM*	-3	7.3µM*
COc1ccc(Nc2nc(NCc3ccc4c(c3)OCO4)nc3nccnc23)cc1	.	.	.	.	-11	.
CCc1ccc(NC(=O)c2ccc(Cn3nc(N4CCN(c5ccccc5)CC4)ccc3=O)o2)cc1	.	?	.	.	2	?
C[C@]12C(=O)N(c3ccc(Cl)cc3)C(=O)N1[C@@H]1c3ccccc3OC[C@@H]1[C@H]2c1ccccc1	-2	23µM*	.	.	-5	?
COc1ccc(N2CCN(c3cc(C)c4ccc(O)cc4n3)CC2)cc1	3	?	1%	37%	1	-26%
O=C(c1ccc2c(c1)N(Cc1cccc(Cl)c1)C(=O)c1ccccc1S2(=O)=O)N1CCCC1	.	21µM*	.	.	-6	23µM*
CC1CC/C(=C\c2ccc3c(c2)OCO3)C(=O)/C1=C/c1ccc2c(c1)OCO2 (stereo unspecified)	-55*	?	1%	2%	4	?
O=C(Cc1ccc(-c2ccccc2)cc1)NCc1ccccc1	4	0.46µM*	3%	8%[10 µM]	-2	0.52µM*
COc1cc2c(cc1OC)C(NNC(=O)c1ccc(Br)o1)=NC(C)(C)C2	0	?	-15%	-34%	-16	21µM*
c1cncc(-c2nc(Sc3nnnn3C3CCCC3)c3ccccc3n2)c1	.	.	.	.	-4	.
SMILES	IL-1B inflam inh	DT40 TDP1 no CPT	Gal4-VP16 FLuc	RORgamma inh	LDHA inh	TDP1 cell CPT
COc1cc(C(C)=O)ccc1OS(=O)(=O)c1ccc2c(c1)CCC2	.	.	.	.	7	.
COc1ccc(CN2CCN(CC=C(C)C)CC2)cc1	.	.	.	.	-19	.
CC1(C)CC(=O)C=C(/C=C/c2ccccc2)C1	-23	-16%	.	.	0	23µM*
CN(Cc1cccc(F)c1)C(=O)c1cccc(NS(C)(=O)=O)c1	.	.	.	.	2	.
Cc1noc(C)c1CSCC(=O)Nc1nc(-c2ccc(F)c(F)c2)cs1	-81*	8.2µM*	.	.	-5	23µM*
CCOC(=O)Nc1ccc2c(CN3CCC(C(N)=O)CC3)cc(=O)oc2c1	.	.	.	.	12	.
COc1ccccc1NC(=O)c1nn(C)c2c1CS(=O)(=O)c1ccccc1-2	.	-18%	.	.	2	-22%
CC1=NN(c2ccccc2)C(=O)/C1=C\c1cn(-c2ccccc2)nc1C	38	-14%	2%	4%	9	?
COc1cccc(Nc2ccc(Nc3cccc(OC)c3)nn2)c1	-99*	?	-26%	11µM*	-5	?
CSc1ccc(C2C(C#N)=C(N)Oc3c2ccc2ccccc32)cc1 (stereo unspecified)	.	.	.	.	12	.
COc1cc(CNc2ncnc3c2ncn3[C@H]2CN(Cc3ccccc3)C[C@@H](COC(C)=O)O2)cc(OC)c1OC	28	16µM*	.	.	-10	?
CCN(CC)S(=O)(=O)c1ccc(N2CCOCC2)c(NC(=O)C2=COCCO2)c1	-8	?	5%	9%	-1	?
CCC/C(=N\NC(=O)c1ccco1)c1ccc(Cl)s1	?	-13%	18µM*	11µM*	-4	-11%
Cc1ccc(NC(=O)CCC(=O)c2cccs2)cc1	5	6%	-5%	13%	-1	-13%
Nc1nc2c(s1)C(c1ccccc1OCc1ccccc1Cl)CC(=O)N2 (stereo unspecified)	.	.	.	.	82	.
O=C(Nc1ccccn1)c1ccc2c(c1)OCO2	-17	-30%	?	-40%	-2	-25%

Bioassay records as filed in PubChem.
